Screening data: PubChem, several laboratories
dFosB act-1: activators of mouse delta FosB homodimer. P13346. purified delta FosB, TAMRA-CDK5 oligo fluorescence polarization; percent of positive-control signal above neutral wells. activation, % at 25 µM. 340,000 compounds, 0.99% hits. AID 493131;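 active = mean activation above about 17%, with every replicate also reaching it, limit read from the data, passing the limit was not always enough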
Target sequence (P13346 whole entry, looked up): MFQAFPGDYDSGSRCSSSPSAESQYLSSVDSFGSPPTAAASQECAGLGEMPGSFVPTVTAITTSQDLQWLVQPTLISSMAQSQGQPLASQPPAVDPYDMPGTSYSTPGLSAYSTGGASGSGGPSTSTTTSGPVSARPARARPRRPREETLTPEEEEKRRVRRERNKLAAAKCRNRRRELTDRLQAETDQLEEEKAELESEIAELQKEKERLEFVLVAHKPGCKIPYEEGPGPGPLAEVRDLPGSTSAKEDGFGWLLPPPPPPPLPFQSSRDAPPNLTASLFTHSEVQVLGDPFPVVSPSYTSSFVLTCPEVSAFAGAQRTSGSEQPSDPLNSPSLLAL
UBC13 polyUb: inhibitors of human UBC13 polyubiquitin chain formation. P61088. TR-FRET. inhibition, % at 20 µM. 330,000 compounds, 0.47% hits; in the data active = inhibition above about 45%, passing the limit was not always enough
Target sequence (P61088 whole entry, looked up): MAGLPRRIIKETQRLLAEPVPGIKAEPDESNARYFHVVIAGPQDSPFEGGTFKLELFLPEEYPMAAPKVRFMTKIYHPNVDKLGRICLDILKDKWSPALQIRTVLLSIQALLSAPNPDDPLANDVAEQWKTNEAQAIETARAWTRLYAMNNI
NALP1 inh: blocks the NALP1 inflammasome reconstituted in yeast | S. cerevisiae NALP1/ASC/caspase-1 growth, X-gal OD620, 72 h | inhibition, % at 10 µM | 280,000 compounds, 0.61% hits | AID 2071; in the data active = inhibition mostly above about 24%, no sharp cut-off; inactive = mostly below about 32%
GRIN3A LBD mod: modulates the human NR3A ligand-binding domain; NR3A LBD differential scanning fluorimetry, Tm shift; 0% = protein alone, 100% = glycine-bound protein; Tm shift relative to glycine control, % at 25 µM; 340,000 compounds, 2.5% hits; AID 1259313;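 active = melting temperature shift of at least 10% of the positive control shift, at one fixed dose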
CR mimetic SO: yeast age-related superoxide inhibition as caloric restriction mimetic; AID 2690; superoxide response (% of plate mean), % at 10 µM; S. cerevisiae aged cells, superoxide DHE fluorescence; hits give low values; 330,000 compounds, 0.18% hits;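 active = superoxide response under a set limit, about three screen SD below normal, cut at about 65% in these data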;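 also: yeast aged for seven days with compound at 30 °C before DHE staining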
dFosB act-2: activators of mouse delta FosB homodimer DNA binding. shares compounds with dFosB act-1. purified delta FosB, TAMRA-CDK5 oligo fluorescence polarization; normalised: neutral wells 0, positive control 100. AID 588690. 2,400 tested, under 10 active. activation, % at 24.9 µM;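 active = highest replicate activation at or above 34% and every replicate reaching that threshold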;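 also: higher polarization means more probe DNA bound by delta FosB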
Of the large screens only hits and unclear results are named; the others gave an inactive call (follow-up assays come after a bar, where shown). The list is not random: actives were taken first. Their share in the collection is about 4.3%.

Clc1ccc(-c2ccnc(Oc3cc(Cl)ccc3Cl)n2)cc1	dFosB act-1 19 | dFosB act-2 inactive
O=C1NC(=O)/C(=C/c2ccccn2)S1	none
COc1cc(OC)c2c3c(c(C4CCCCC4)nc2c1)CCC3	none (no result: NALP1 inh)
C=C(C)[C@H]1CC=C(C(=O)O)CC1	none (no result: dFosB act-1, UBC13 polyUb, NALP1 inh, CR mimetic SO)
CCN(C(=O)COC(=O)CCc1ccc(OC)cc1)c1c(N)n(Cc2ccccc2)c(=O)[nH]c1=O	dFosB act-1 41.9 (no result: NALP1 inh, CR mimetic SO) | dFosB act-2 inactive
COC(=O)c1ccc(NC(=O)CN2C(=O)NC3(CCC(C)CC3)C2=O)cc1 (configuration not stated)	dFosB act-1 18.2 (no result: NALP1 inh) | dFosB act-2 inactive
Cc1cc(C)c(NC(=O)Cn2c(=O)n(Cc3ccco3)c(=O)c3ccccc32)c(C)c1	dFosB act-1 64 | dFosB act-2 inactive
CCN(CC)c1nc(NN)nc(Nc2ccc(C)c(Cl)c2)n1	dFosB act-1 42 (no result: NALP1 inh) | dFosB act-2 inconclusive
Cc1cc(O)c(-c2n[nH]c3c2C(c2cccc(O)c2)N(Cc2cccnc2)C3=O)cc1Cl (configuration not stated)	dFosB act-1 23 | dFosB act-2 inactive
O=C(c1ccc(Cl)cc1)c1cnc(Nc2ccccc2Cl)s1	dFosB act-1 52.8 | dFosB act-2 inactive
CCCCN(C(=O)c1cc(Cl)nc2ccccc12)c1c(N)n(Cc2ccccc2)c(=O)[nH]c1=O	dFosB act-1 27 (no result: NALP1 inh) | dFosB act-2 inactive
NS(=O)(=O)c1ccc(Oc2ccc(S(N)(=O)=O)cc2)cc1	none
Cc1cnc(C(=O)N2CCN(S(=O)(=O)c3ccc(F)c(F)c3F)CC2)cn1	dFosB act-1 19 (no result: NALP1 inh) | dFosB act-2 inactive
Fc1ccccc1OCCCCN1CCCCC1	none
O=C(Nc1nnc(C2CC2)s1)c1cccc(S(=O)(=O)N2CCc3ccccc32)c1	dFosB act-1 51.0 | dFosB act-2 inactive
COc1cc2c(-c3ccc(O)cc3)nc3c(c(C)nn3-c3ccccc3)c2cc1OC	dFosB act-1 27, GRIN3A LBD mod 28 (no result: UBC13 polyUb) | dFosB act-2 inactive
CCC(=O)Nc1nnc(SCC(=O)N2c3ccccc3CC2C)s1 (configuration not stated)	none
Cc1cccc(C)c1NC(=O)COC(=O)c1ccc(N2CCCC2)c([N+](=O)[O-])c1	dFosB act-1 51 | dFosB act-2 inactive
CN1CCN(CCC(=O)Nc2ccc(Br)cc2)CC1	none
CSc1nc(/C=C2\C=Nc3ccccc32)c(O)n1C	none
CC(C)CN(C(=O)COC(=O)c1ccc(Br)cc1)c1c(N)n(Cc2ccccc2)c(=O)[nH]c1=O	dFosB act-1 51.2 (no result: NALP1 inh) | dFosB act-2 inactive
O=C(N=c1ccn(-c2nc3ccccc3nc2NS(=O)(=O)c2ccc(Cl)cc2)cc1)c1cccs1	dFosB act-1 31 (no result: NALP1 inh) | dFosB act-2 inactive
CC(C)C(=O)Nc1ccc(C(=O)Nc2ccc(Br)cc2F)cc1	none
CCn1c(C)c(C(=O)c2ccccc2)c(C#N)c1C(=O)O	none
CSc1nc2sc(-c3ccccc3)cc2c(=O)n1N	dFosB act-1 65 | dFosB act-2 inactive
Cc1cc(SCC(=O)OCC(=O)NCC2CCCO2)c(C)cc1Br (configuration not stated)	none
O=C(COC(=O)c1cc(NS(=O)(=O)c2cccs2)ccc1O)Nc1ccc(F)c(F)c1F	dFosB act-1 22 | dFosB act-2 inactive
COC(=O)[C@H](Cc1ccccc1)NC(=O)C1CCN(C(=O)[C@H](C)NS(=O)(=O)c2ccc(C)cc2)CC1	none
COC(=O)c1c(NC(=O)c2ccccc2)sc2c1CC(C)(C)OC2	none
C=CCn1c(SCC(=O)N(C)C2CCS(=O)(=O)C2)nnc1-c1ccccc1 (configuration not stated)	none (no result: NALP1 inh)
COc1ccc(CC(=O)Nc2nnc(-c3cccc([N+](=O)[O-])c3)s2)cc1	dFosB act-1 22.3 | dFosB act-2 inactive
Cc1cccc(S(=O)(=O)Nc2cc(Cl)ccc2N2CCOCC2)c1	none (no result: NALP1 inh)
NC(=O)NC(=O)Nc1ccccc1Cl	none
CC(C)(C)c1cc(CCC(=O)NNC(=O)c2ccncc2)cc(C(C)(C)C)c1O	none (no result: NALP1 inh)
Cc1cc(C)c2oc(=O)cc(CN3CCC(C)CC3)c2c1	none
O=C(CCS(=O)(=O)c1ccccc1)N(CCCN1CCOCC1)c1nc2ccc(F)cc2s1	none (no result: NALP1 inh)
COc1ccc(N(CC(=O)N2CCN(c3ccc(Cl)cc3)CC2)S(=O)(=O)c2c(C)n[nH]c2C)cc1	dFosB act-1 77 | dFosB act-2 inactive
CCn1nc(NC(=O)c2ccccn2)c2cc3cc(C)ccc3nc21	dFosB act-1 21 | dFosB act-2 inactive
CC(=O)N1CCN(C(=O)CCc2cc(C(C)(C)C)c(O)c(C(C)(C)C)c2)CC1	none
O=c1nc(Nc2ccc(OCc3ccccc3)cc2)sc2ncccc12	dFosB act-1 20 | dFosB act-2 inactive
Nc1nc(NCc2ccco2)nc(N2CCCCC2)c1[N+](=O)[O-]	none
C=CCn1c(C)cc(-c2csc(NC(=O)C3CCN(c4ncnc5sc(C)c(C)c45)CC3)n2)c1C	dFosB act-1 30.1 (no result: UBC13 polyUb, NALP1 inh, CR mimetic SO) | dFosB act-2 inactive
O=C(Cc1csc(Nc2nc(=S)[nH]c3ccccc23)n1)NCCCN1CCN(c2ccccc2F)CC1	dFosB act-1 20 | dFosB act-2 inactive
Nc1ccccc1C(=O)NCc1ccc(F)cc1	none
COc1cccc(N/C=C/C(=O)c2ccc(Br)cc2)c1	none (no result: NALP1 inh)
Cc1nc2ccccc2nc1Nc1cccc(Cl)c1	none
Nc1ncnc2c1ncn2[C@@H]1O[C@H](CNCc2ccc(OCC(=O)Nc3nccs3)cc2)[C@@H](O)[C@H]1O	none (no result: NALP1 inh)
O=C(NCC1OCCc2ccccc21)c1ccc(NC(=O)c2ccccc2Cl)cc1 (configuration not stated)	none
COc1ccc(C(CNC(=O)c2oc3ccc(Cl)cc3c2C)N2CCCCC2)cc1 (configuration not stated)	dFosB act-1 23 | dFosB act-2 inactive
Cc1cccc(NC(=O)CCCn2c(=S)[nH]c3ccccc3c2=O)c1	dFosB act-1 25 | dFosB act-2 inactive
CC(c1ccccc1)N(NC(=O)C(O)(c1ccccc1)c1ccccc1)C(=O)c1ccccc1 (configuration not stated)	dFosB act-1 38.4 | dFosB act-2 inactive
Cc1ccc(CNC(=O)C2CCC(CNc3nc(=S)[nH]c4ccccc34)CC2)cc1 (configuration not stated)	dFosB act-1 inconclusive
Cc1ccc(C)c(N2CCN(S(=O)(=O)c3cc4c(cc3Cl)NC(=O)CO4)CC2)c1	none
Cc1ccc(Cl)cc1N1CCN(c2cccc[n+]2C)CC1	none
COc1cccc(NC(=O)Nc2ccc3c(c2)CCC3)c1	none
N#C/C(=C\c1c[nH]c2ccccc12)C(=O)Nc1ncc(Cc2ccc(Cl)cc2Cl)s1	dFosB act-1 30.5, GRIN3A LBD mod 37.5 | dFosB act-2 inactive
CCOc1ccc(CCNC(=O)c2cccc(NC3=NC4CS(=O)(=O)CC4S3)c2)cc1 (configuration not stated)	none
